ELG1 DNA repair: inhibitors of ELG1-dependent DNA repair in HEK293T cells | actives 2.3% (n = 330,000) | HEK293T ELG1-luciferase reporter, luminescence, 16 h; DNA damage induced by 5-fluorouridine | Potency, µM (highest dose often 46.1 µM), for inactives: top-dose activity change, negative = inhibition, actives largely listed as inhibitors | AID 504467; further: on the % scale 0 is the no-effect control and ±100 the full control effect; nearly all actives have a fitted effect of over 55% in size
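HEK293T cells expressing luciferase-tagged ELG1 (2,000/well) received 5-Fluorouridine plus compound or DMSO for 16 hr at 37 °C. Luciferase was read by ONE-Glo luminescence after 30 min at room temperature.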
NPC1 promoter act: NPC1 promoter activation | Huh7 NPC1 promoter luciferase reporter, 24 h | Potency, µM (doses to about 9.22 µM), without a hit: top-dose activation, usual class: activators | actives 2.4% (n = 320,000) | AID 485313; further: % of control where 0% means no effect; nearly all actives have a fitted effect of over 60% in size
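Luminescence read-out of NPC1 promoter-driven luciferase in stably transfected Huh7 cells; compounds delivered in DMSO and left 24 h at 37C, 5% CO2, qHTS titration format.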
Rab9 promoter act: activators of Rab9 promoter. Potency, µM (highest dose often 9.22 µM), without a hit: top-dose activation, negative = inhibition, usual class: activators. actives 2.8% (n = 320,000). AID 485297. Huh7 Rab9 promoter-luciferase reporter, luminescence, 24 h; further: % of control where 0% means no effect; nearly all actives have a fitted effect of over 60% in size
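Luciferase signal after 10 min detection reagent at ambient indicates Rab9 promoter upregulation; stably transfected Huh7 cells were treated 24 h with compound in DMSO at 37 °C, 5% CO2.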
ELG1 genotox: induces genotoxicity in HEK293T cells with luciferase-tagged ELG1; HEK293T ELG1-luciferase reporter, luminescence, 16 h; Potency, µM (titrated, usually from 46 µM), for the others: at the highest dose activity change, positive = activation, most hits filed as activators; actives 1.3% (n = 330,000); further: % of control where 0% means no effect; nearly all actives have a fitted effect of over 60% in size
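Screening used a luciferase reporter fused to human ELG1 in HEK293T cells. Luminescence was read on a CCD plate imager after 16 hr exposure and 30 min ONE-Glo incubation.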
FLuc modulator: counter-screen for miR-21 project: firefly luciferase inhibitors or activators; purified FLuc, Km substrates, luminescence inhibition; Potency, µM (highest dose often 57.5 µM), for inactives: top-dose activity change, negative = inhibition, actives largely listed as inhibitors; actives 6.9% (n = 360,000); AID 588342;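 further: plate controls were vehicle for no effect and reference inhibitor for full effect; nearly all actives have a fitted effect of over 55% in size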
Target sequence (P08659 whole entry, looked up): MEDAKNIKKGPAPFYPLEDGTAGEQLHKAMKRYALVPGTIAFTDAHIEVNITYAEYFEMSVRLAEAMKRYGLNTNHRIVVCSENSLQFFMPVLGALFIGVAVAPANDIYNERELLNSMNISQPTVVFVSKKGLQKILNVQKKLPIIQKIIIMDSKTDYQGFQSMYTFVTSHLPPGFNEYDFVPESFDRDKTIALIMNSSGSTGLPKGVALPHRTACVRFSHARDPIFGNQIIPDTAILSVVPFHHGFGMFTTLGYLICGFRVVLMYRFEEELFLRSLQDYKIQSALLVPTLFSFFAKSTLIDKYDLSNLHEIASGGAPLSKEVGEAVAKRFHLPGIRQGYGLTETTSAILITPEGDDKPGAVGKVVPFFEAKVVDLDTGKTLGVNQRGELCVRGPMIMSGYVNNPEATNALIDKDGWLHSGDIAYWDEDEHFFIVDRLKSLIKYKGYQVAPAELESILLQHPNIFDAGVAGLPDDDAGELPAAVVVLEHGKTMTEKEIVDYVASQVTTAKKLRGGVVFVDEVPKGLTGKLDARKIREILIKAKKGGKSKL
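Purified P. pyralis luciferase, 10 nM final, with Km-level 10 uM D-luciferin and 10 uM ATP in 50 mM Tris acetate pH 7.5, 10 mM Mg acetate, 0.01% Tween-20, 0.05% BSA; 6-point qHTS titration about 60 µM downward; luminescence read.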
SMN2 splice up: SMN2 splice variant enhancement; HEK293 SMN2-luciferase splicing reporter, luminescence, 30-36 h; Potency, µM (titrated, usually from 46.1 µM), without a hit: at the top dose activity change, positive = activation, most hits filed as activators; actives 2.8% (n = 210,000); AID 1458; further: % of control where 0% means no effect; nearly all actives have a fitted effect of over 55% in size
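HEK293 cells carry an SMN2 […]–luciferase reporter in which exon 7 inclusion puts luciferase in frame. Cells were plated 10-12 h before compound addition, then incubated 30-36 h at 37C. ONE-Glo luminescence was read; sodium butyrate at 4.5 mM final served as control.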
* = called active by the depositor; ? = inconclusive; . = no result given; [ ] = another dose, or the depositor's remark. Only some compounds are listed: those with a hit (about 9.2% of all), similar ones and a draw of the others. The call rests on the fitted dose curve; in most records, active means well fitted curve in the direction sought with a large enough effect; inconclusive means small, poorly fitted or top-dose-only effect, or another doubt; inactive means no such curve, though single readings can be large; an effect the other way counts as inactive or inconclusive. Potency means the concentration at half of the fitted maximal effect.

SMILES	ELG1 DNA repair	NPC1 promoter act	Rab9 promoter act	ELG1 genotox	FLuc modulator	SMN2 splice up
COc1cccc(NC(=S)NC(=O)/C=C/c2ccc(F)cc2)c1	-5.0%	5.1%	-1.9%	1.6%	-4.3%	.
Cc1ccc(-c2nc(-c3cccnc3)no2)cc1	.	.	.	.	1.51µM*	10µM*
CC(C)[C@H](O)CC[C@@H](C)C1CC[C@H]2C3CC=C4C[C@@H](O)CC[C@]4(C)C3CC[C@]12C (stereo not given in full)	.	.	.	.	.	-6.0%
Cc1ccc(/C=N/NC(=O)c2csc3c2CCCC3)cc1	?	0.1%	24.4%	?	10.7µM*	23.8%
COc1ccccc1NC(=O)CSC1=Nc2ccccc2C2=NC(CCC(=O)NCc3cccs3)C(=O)N12 (stereo not given)	.	.	.	.	5.4%	.
Cc1c(-c2ccc(Cl)cc2)c(=O)oc2c(CN3CCN(C)CC3)c(O)ccc12	.	.	.	.	3.6%	.
Cc1cccc(N2CCN(C(=O)C3CCCN(S(=O)(=O)c4cccc5nsnc45)C3)CC2)c1C (stereo not given)	.	.	.	.	-0.3%	-0.4%
O=C(N/N=C/c1ccccc1)c1[nH]ncc1Br	?	?	3.16µM*	14.6µM*	10.7µM*	?
CCN(CC)S(=O)(=O)c1nnc(NC(=O)c2ccc(C(C)C)cc2)s1	.	.	.	.	9.53µM*	.
COc1ccc(N2C(=O)C3C(C2=O)C2C=CC3C23CC3)c(OC)c1 (stereo not given)	?	-1.0%	7.6%	5.6%	13.5µM*	-0.9%
Cc1cccc(OCC(=O)NNc2c3ccccc3nc3ccccc23)c1	14.6µM*	-29.3%	-22.3%	-0.2%	?	-58.5%
O=C(Nc1cc2c(cc1Br)OCCCO2)c1ccccc1	?	3.55µM*	3.98µM*	?	13.5µM*	15.8µM*
CCOc1ccc2nc(N3C(=O)CNC3=S)sc2c1	?	0.708µM*	0.562µM*	20.6µM*	0.849µM*	.
Cc1nc(NC(=O)CSc2nccn2C)sc1C(=O)N(C)C	?	26.1%	26.2%	?	-0.9%	.
CC(=O)Nc1ccc(C(=O)COC(=O)Cc2ccsc2)c(F)c1	15.5%	.	.	0.7%	.	.
Cc1ccn2cc(C(=O)Nc3ccc4c(c3)OCCO4)nc2c1	?	1.41µM*	1µM*	5.8µM*	1.9µM*	?
CCc1ccc(NC(=O)C2C3CCC(O3)C2C(=O)O)cc1 (stereo not given)	?	4.7%	20.2%	?	-13.6%	.
CSc1nc(/C=C2\C=Nc3ccccc32)c(O)n1C	?	0.2%	15.2%	13.4%	13.5µM*	?
Cc1cc(C)cc(OC(=O)c2snnc2C)c1	.	.	.	.	-10.7%	.
COC(CNC(=O)C1CCCN1C(=O)OCc1ccccc1)OC (stereo not given)	8.4%	-4.5%	2.3%	0.4%	-2.9%	-3.2%
COc1cc(-c2nnc(SCC(=O)NCc3ccccc3Cl)o2)cc(OC)c1OC	.	.	.	.	-10.5%	.
O=C(COC(=O)c1cccc(C(F)(F)F)c1)NC(=O)NC1CCCC1	?	.	.	0.4%	.	.
Cc1ccc(NC(=O)c2ccccn2)c(Br)c1	?	?	2.82µM*	4.11µM*	7.57µM*	.
Cc1ccc(N2CCN(c3ccc(NCc4nc5ccccc5n4C)cc3)CC2)cc1	-0.6%	-0.2%	1.7%	0.1%	-18.6%	-24.9%
CSc1cccc(NC(=O)Nc2ccc(Cl)cc2)c1	?	16.0%	27.1%	1.8%	?	-14.8%
SMILES	ELG1 DNA repair	NPC1 promoter act	Rab9 promoter act	ELG1 genotox	FLuc modulator	SMN2 splice up
c1ccc2c(c1)nnn1c3ccccc3nc21	?	1.12µM*	24.5%	1.64µM*	4.78µM*	-49.1%
Cc1cc(C)c2c(n1)nn1c(C)c(CCC(=O)NCc3ccc(Cl)cc3)c(C)nc21	.	.	.	.	-2.9%	-5.0%
Cc1ccc(C)c(N2CCN(S(=O)(=O)c3cc(-c4cc(C)no4)ccc3C)CC2)c1	.	.	.	.	-6.1%	.
CCc1ccc(NC(=O)c2cnn(-c3c(C)cccc3C)c2C2CCN(C(=O)OC(C)(C)C)CC2)cc1	.	.	.	.	4.0%	.
Cn1c(=O)c2c(-c3ccccc3Br)n(C(C)(C)C)cc2n(C)c1=O	.	.	.	.	-15.5%	4.1%
COc1ccc(OCC(=O)Nc2ccc(N3CCN(C(=O)c4ccccc4)CC3)c(Cl)c2)cc1	11.6µM*	-17.2%	-17.9%	-20.3%	-0.6%	.
Cc1c(C(=O)Nc2cc(F)cc(F)c2)cnn1-c1ccccc1	?	1.26µM*	2.51µM*	?	7.57µM*	.
Cc1ccc(CONC(=O)c2ccc(C)cc2)cc1	?	?	?	?	13.5µM*	.
CC(C)c1ccc(NC(=O)c2ccc(CN3CC(=O)N4CCCCC4C3=O)cc2)cc1 (stereo not given)	.	.	.	.	10.7µM*	.
Cc1c(-c2ccccc2)oc2c(C(=O)OCC(=O)Nc3ccc(F)cc3)cccc2c1=O	10.3µM*	4.9%	1.2%	-6.0%	-3.3%	-15.1%
COc1ccc(NC(=O)c2csc3c2CCCC3)cc1	?	2µM*	3.16µM*	?	3.01µM*	12.6µM*
O=C(O)c1cccc(-c2nnn(Cc3ccccc3Cl)n2)c1	?	0.447µM*	0.398µM*	?	3.01µM*	1.58µM*
Cc1nc2nc(NCc3ccc(Cl)cc3)[nH]n2c(=O)c1Cc1ccccc1	.	.	.	.	?	7.2%
CCCN(CCC)C(=O)c1cn(C)c2ccc(S(=O)(=O)N3CCCC3)cc2c1=O	?	-1.1%	-0.5%	5.0%	-1.5%	.
CC(=O)Nc1ccc(/C=N/Nc2nc3ccccc3s2)cc1	?	0.708µM*	0.447µM*	2.59µM*	0.953µM*	.
O=C1NC(=S)CN1c1ccccc1	3.1%	0.4%	-1.1%	-5.5%	?	.
CNC(=O)c1ccc2snnc2c1	9.4%	-1.4%	-2.4%	-7.3%	-0.6%	2.3%
CCc1nc2nc(C)cc(Nc3ccc(Br)cc3F)n2n1	.	.	.	.	0.9%	16.0%
COc1cc(C(=O)N/N=C/c2cn(Cc3ccccc3)c3ccccc23)ccc1O	-0.1%	2.0%	-0.4%	1.2%	16.9µM*	.
FC(F)(F)c1cc(-c2ccccc2)nc2cc(-c3ccccc3)nn12	.	.	.	.	-12.0%	1.8%
O=C(COC(=O)c1cccc(Br)c1)NCCc1ccccc1	6.4%	-1.0%	-4.7%	2.8%	-1.4%	21.5%
COc1ccc(C(=O)Nc2cc(OC)c(Cl)cc2OC)cc1	?	16.3%	9.5%	0.5%	21.3µM*	15.7%
O=C(CCCN1C(=O)/C(=C/c2ccc(F)cc2)SC1=S)NCCCn1ccnc1	-8.0%	-3.4%	-2.6%	-4.8%	?	.
CN(C)c1ccc(N=Nc2ccccc2C(=O)OCC(=O)N2CCCC2)cc1	?	15.4%	-0.4%	9.1%	2.13µM*	?
CCOc1ccccc1N1CCN(c2ncnc3scc(-c4ccc(OC)cc4)c23)CC1	14.6µM*	-2.8%	7.5%	-33.6%	-0.9%	.
CCOC(=O)C1=C(C)NC(=S)NC1c1ccc(-c2ccc(Cl)cc2)o1 (stereo not given)	?	2.0%	-8.4%	-5.2%	-10.0%	-22.4%
